Bioassay records from PubChem.
MCF10A rerep = A quantitative high throughput screen for small molecules that induce DNA re-replication in MCF 10a normal breast cells | hit rate 2.9% among 350,000 | Potency, µM (doses to about 46.1 µM), for inactives: at the top dose activity, positive = re-replication, most hits filed as activators | AID 624296, 2012 | MCF 10A DNA re-replication, Hoechst nuclear intensity, 48 h; further: potency means the concentration at half of the fitted maximal effect; % of control where 0% means no effect; nearly all actives have a fitted effect of over 50% in size
DT40 TDP1 no CPT = qHTS for Inhibitors of human tyrosyl-DNA phosphodiesterase 1 (TDP1): qHTS in cells in absence of CPT; DT40 Tdp1-/- hTDP1 cells, no CPT, ATP luminescence, 48 h; Potency, µM (series often up to 46.2 µM), for inactives: at the highest dose activity change, negative = growth inhibition, actives largely listed as inhibitors; hit rate 15% among 420,000; AID 686978, 2013; further: potency means the concentration at half of the fitted maximal effect; on the % scale 0 is the no-effect control and ±100 the full control effect; nearly all actives have a fitted effect of over 55% in size
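Compound effects on proliferation are scored in DT40 Tdp1-/-;hTDP1 cells in the absence of CPT. ATP levels (CellTiter-Glo luminescence) are recorded after a ≥48 hr, 37 °C incubation.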
BCR signal inh = qHTS Assay to Find Inhibitors of Chronic Active B-Cell Receptor Signaling. ABC-DLBCL IkBa-CBG/CBR reporter, luminescence ratio, 4 h. Potency, µM (doses to about 46.1 µM), without a hit: at the highest dose activity change, negative = inhibition, actives largely listed as inhibitors. AID 493014, 2011. hit rate 0.05% among 340,000; active means well fitted inhibition curve with a large enough effect in the signal ratio, with a control signal flat, not every such curve was filed as active; inconclusive means small, poorly fitted or top-dose-only effect, or effect the other way, or a change in a side signal; the % refers to the signal ratio;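 further: potency means the concentration at half of the fitted maximal effect; plate controls were basal doxycycline-induced cells for no effect and cells given 10 µM MG132 for full effect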
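Concentration-response series (up to 46 uM) were applied to TMD8 dual-reporter cells for 4 h at 37C with doxycycline. Green/red ratio, after filter-overlap correction, defined %Activity; red signal alone was normalised to basal cells and zero luminescence.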
SW480 rereplic = A quantitative high throughput screen for small molecules that induce DNA re-replication in SW480 colon adenocarcinoma cells; Potency, µM (series often up to 46.1 µM), for the others: at the highest dose re-replication activation, usual class: activators; SW480 DNA re-replication, Hoechst DNA content imaging, 48 h; hit rate 1.8% among 340,000; further: potency means the concentration at half of the fitted maximal effect; % of control where 0% means no effect; nearly all actives have a fitted effect of over 55% in size
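250 cells/well; 23 nL cpd via pin tool; 48 hr, 37 C, 5% CO2; Hoechst 40 min; imager read of total nuclear intensity, ex 405/em 500-530 nm.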
IL-1B inflam inh = qHTS for Inhibitors of Inflammasome Signaling: IL-1-beta AlphaLISA Primary Screen. THP-1 LPS/ATP IL-1B secretion, AlphaLISA, 16 h; hits give low values. activity change, % at 57.5 µM. hit rate 4.7% among 360,000. AID 743279, 2014; in the data active means activity change below about -50%; inconclusive means mostly about -30% to -49%; further: on the % scale 0 is the no-effect control and ±100 the full control effect
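THP-1 cells pretreated 1 hr with compounds (up to 57.5 uM final), then stimulated with LPS (250 ng/mL final) plus ATP (1.25 mM final); secreted IL-1B measured by AlphaLISA after 16 hr, decreased signal indicating inhibition.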
TDP1 cell CPT = qHTS for Inhibitors of human tyrosyl-DNA phosphodiesterase 1 (TDP1): qHTS in cells in presence of CPT; hit rate 12% among 420,000; chicken DT40 Tdp1-/-;hTDP1 cells + 20 nM CPT, ATP luminescence, 48 h; Potency, µM (doses to about 46.2 µM), inactives show at the highest dose activity change, negative = growth inhibition, actives largely listed as inhibitors; further: potency means the concentration at half of the fitted maximal effect; on the % scale 0 is the no-effect control and ±100 the full control effect; nearly all actives have a fitted effect of over 55% in size
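Cell growth measured by CellTiter-Glo luminescence after a minimum 48 h, 37 C compound exposure with 20 nM CPT in Tdp1-knockout DT40 cells stably expressing hTDP1, seeded 400/well; qHTS titration format.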
Active calls of the source: *; u = inconclusive; x = not tested or not shown. Only some compounds are listed: those with a hit (about 19% of all), similar ones and a draw of the others. Unless noted, the call rests on the fitted dose curve; in most records, active means well fitted curve in the direction sought with a large enough effect; inconclusive means small, poorly fitted or top-dose-only effect, or another doubt; inactive means no such curve, though single readings can be large; an effect the other way counts as inactive or inconclusive.

SMILES	MCF10A rerep	DT40 TDP1 no CPT	BCR signal inh	SW480 rereplic	IL-1B inflam inh	TDP1 cell CPT
Cn1ccnc1C(=O)c1cc(SCC(=O)NC2CC2)nc2ccccc12	0%	5%	-2%	-4%	-2	7%
COc1cc(/C=C2\C(=O)ON=C2c2ccccc2)cc(Cl)c1O	u	18µM*	u	1%	-15	16µM*
O=C1C(c2ccc(F)cc2)N(CCc2ccccc2)C(=O)CN1C1CCCCCC1 (stereo not given)	x	13µM*	6%	x	x	u
COc1cccc(-c2nc(N3CCN(C)CC3)c3ccccc3n2)c1O	u	16µM*	u	22%	-98*	-110%
Cc1cc(N/N=C/c2ccccc2O)c2ccccc2n1	12µM*	16µM*	u	u	-63*	16µM*
CCOCCCn1c(SCC(=O)NC(C)(C)C)nc2ccccc2c1=O	8%	-24%	4%	2%	-10	-12%
O=C(Nc1cccc(Cl)c1N1CCCCC1)c1ccc2c(c1)OCCO2	u	21µM*	-2%	0%	-4	u
CC(=O)N1c2ccc(S(=O)(=O)N3CCCC(C(=O)N4CCCC(C)C4)C3)cc2CC1C (stereo not given)	12%	u	7%	-20%	22	23µM*
C=CCN1CCN(C(=O)c2cc3c(s2)CCC(CC)C3)CC1 (stereo not given)	20%	16µM*	-1%	-1%	-14	u
CC(Oc1ccccc1)C(=O)N[C@@H]1C(=O)N2C(C(=O)O)C(C)(C)S[C@H]12 (stereo not given in full)	x	8%	x	x	x	-1%
CC(NC(=O)c1ccc2c(c1)OCO2)C(c1cccs1)N1CCOCC1 (stereo not given)	-6%	-2%	1%	9%	16	u
COc1ccc(C2CC(c3c(-c4ccccc4)c4cc(Cl)ccc4[nH]c3=O)=NN2S(C)(=O)=O)cc1 (stereo not given)	u	u	-6%	6%	-17	u
CN(C)c1ccc(CC(=O)N2CCCCC2c2cc(C(=O)Nc3cccc(C#N)c3)no2)cc1 (stereo not given)	x	23µM*	x	x	-12	u
CCOP(=O)(OCC)c1nc(Cc2ccccc2)oc1NCc1ccccc1	0%	u	-6%	1%	0	u
COc1ccc(CCN2C(=S)N(c3ccc(Cl)cc3)C(=O)C2CC(N)=O)cc1OC (stereo not given)	u	16µM*	-23%	11%	-7	15µM*
Cc1ccc(-c2cc(C(=O)O)c3cc(Br)ccc3n2)o1	u	-11%	-2%	-5%	0	1%
C[C@@H]1CN([C@H](C)CO)S(=O)(=O)c2ccc(C#Cc3ccccc3F)cc2O[C@@H]1CN(C)C(=O)Cc1ccccc1	x	13µM*	x	x	u	15µM*
CC(=O)C1(O)C(C)CC2C3CC(F)C4(O)CC(O)CCC4(C)C3CCC21C (stereo not given)	20%	-18%	x	-7%	9	-6%
COc1ccc(NC(=O)C(C)Sc2ccccc2)cc1 (stereo not given)	-1%	3%	4%	-1%	-6	9%
CCc1ccc2oc(C(=O)NCC(c3ccc(Cl)cc3)N3CCOCC3)c(C)c2c1 (stereo not given)	x	8.2µM*	x	x	x	8.2µM*
COc1ccccc1Nc1nc2ccc(C)cc2n2cnnc12	-3%	18µM*	u	-12%	-12	u
CCC(C)Cn1cnc2c(SCc3ccccc3F)nc(N)nc21 (stereo not given)	18µM*	21µM*	x	u	-56*	u
CC(NC(=O)CCn1c(=O)c2cccn2c2ccc(F)cc21)c1ccccc1 (stereo not given)	x	-14%	x	x	x	-5%
COc1ccc(N2CCN(c3oc(/C=C/c4ccc(F)cc4)nc3C#N)CC2)cc1	x	8%	x	x	x	-2%
COc1cc(C(=O)N2CCN(C(=O)c3cc(-c4ccccc4)n[nH]3)CC2)cc(OC)c1OC	25%	17%	10%	-15%	-24	4%
SMILES	MCF10A rerep	DT40 TDP1 no CPT	BCR signal inh	SW480 rereplic	IL-1B inflam inh	TDP1 cell CPT
Cc1ccc(NC(=O)CSC(C)C(=O)OCC(=O)N2CCN(C(=O)c3ccco3)CC2)cc1 (stereo not given)	u	1%	6%	-1%	7	-9%
O=C(NC(O)C(=O)c1ccccc1)c1ccccn1 (stereo not given)	29%	u	u	6%	4	23µM*
COc1ccc(C2CC(c3cccs3)=NN2C(=O)CSc2nc3c(cnn3-c3ccccc3)c(=O)[nH]2)cc1 (stereo not given)	-2%	u	8%	0%	16	u
CC1CCCCN1C(=O)COC(=O)c1ccc(=O)n(Cc2ccccc2)n1 (stereo not given)	u	-11%	7%	-84%	2	-22%
CCOc1ccccc1C(=O)NC(C(=O)OCC(=O)Nc1nnc(-c2ccccc2)o1)C(C)C (stereo not given)	22%	-20%	-1%	4%	15	-8%
Clc1ccc(-c2noc3c2-c2nc(Cc4cccc5ccccc45)sc2CC3)cc1	3%	11%	-10%	-29%	4	2%
Cn1c(SCC(=O)N2CCCc3ccccc32)ncc(C(=O)Nc2ccccc2)c1=O	x	0%	u	x	x	-12%
C[C@@H]1Nc2ccc(Cl)cc2S(=O)(=O)N1	x	-10%	x	x	x	1%
Cc1cccc(CC(=O)NCCc2csc(-c3ccc(C(F)(F)F)cc3)n2)c1	x	15µM*	x	x	x	16µM*
C[C@]12C(=O)N(c3ccccc3)C(=O)N1[C@@H]1c3ccccc3OC[C@@H]1[C@H]2c1ccccc1	-12%	16µM*	4%	15%	-4	15µM*
CCN(CC)S(=O)(=O)c1cccc(C(=O)Nc2sc3c(c2C#N)CCC(C)C3)c1 (stereo not given)	x	u	x	x	x	-27%
O=C(Cc1ccccc1)Nc1nc2ccccc2[nH]1	u	7.3µM*	-1%	u	-5	13µM*
COc1ccc(N(C)S(=O)(=O)c2cccc(C(=O)NC3CCCCCC3)c2)cc1	u	u	-6%	26%	-55*	-29%
COc1ccc(OCC(=O)NC2CCCc3ccccc32)cc1 (stereo not given)	-3%	u	-17%	-28%	-87*	-18%
N#Cc1ccc2[nH]cc(C3c4cc(F)ccc4C=C(c4ccsc4)N3c3ccc(C#CCCO)cc3)c2c1 (stereo not given)	x	18µM*	x	x	u	u
